# Tau FP inhib: inhibitors of human tau fibril formation; P10636; K18 P301L tau heparin fibrillization, Alexa594 FP, 6 h; Potency, µM (doses to about 57.7 µM), for the others: top-dose activity, negative = inhibition, hits mostly inhibitors; actives 0.39% (n = 280,000); AID 1468; further: nearly all actives have a fitted effect of over 55% in size
# Target sequence (P10636 561-689 P618L limits assumed): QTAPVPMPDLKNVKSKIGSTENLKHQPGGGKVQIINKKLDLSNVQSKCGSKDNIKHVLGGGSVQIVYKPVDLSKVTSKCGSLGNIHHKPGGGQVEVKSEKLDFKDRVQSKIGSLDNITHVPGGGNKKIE
#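 Steps: dispense K18 P301L tau (15 uM plus 0.24 uM Alexa 594 tracer, final) in pH 7 sodium acetate; add compound; add heparin (20 uM final); incubate 6 hr, 37 C; add ThT (30 uM final); after 1 hr ambient, read FP.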
# TRb-SRC2 inh: inhibitors of human thyroid hormone receptor beta-SRC2 interaction; P10828; TRbeta-SRC2 peptide binding, fluorescence polarization; receptor liganded with 1 µM T3; Potency, µM (top dose mostly 106 µM), for inactives: top-dose activity change, negative = inhibition, actives largely listed as inhibitors; actives 0.065% (n = 280,000); AID 1469;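 further: plate controls were bound peptide for no effect and peptide without receptor for full effect; nearly all actives have a fitted effect of over 50% in size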
# Target sequence (P10828 whole entry, looked up): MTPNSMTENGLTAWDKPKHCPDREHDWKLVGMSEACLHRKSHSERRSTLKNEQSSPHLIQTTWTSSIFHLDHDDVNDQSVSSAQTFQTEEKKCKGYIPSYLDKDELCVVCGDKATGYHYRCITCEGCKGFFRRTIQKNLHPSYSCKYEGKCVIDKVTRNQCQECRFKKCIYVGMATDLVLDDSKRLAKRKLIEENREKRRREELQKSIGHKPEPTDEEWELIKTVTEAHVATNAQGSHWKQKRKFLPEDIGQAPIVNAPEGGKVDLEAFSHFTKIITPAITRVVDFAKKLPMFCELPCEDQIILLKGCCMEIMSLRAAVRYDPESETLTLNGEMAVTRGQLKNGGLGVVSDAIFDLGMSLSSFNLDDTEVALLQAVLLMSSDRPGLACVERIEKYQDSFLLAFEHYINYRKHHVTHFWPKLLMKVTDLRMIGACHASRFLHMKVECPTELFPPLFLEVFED
#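 TRb LBD 0.6 uM + Texas Red SRC2 peptide 20 nM, 1 uM T3, Tris buffer w/ 5% DMSO; compound pinned, 5 h RT; FP read ex 555/em 632; normalized to unbound and bound controls.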
# Tau ThT inhib: inhibitors of human tau fibril formation, thioflavin T binding | Potency, µM (doses to about 57.4 µM), for the others: at the highest dose activity, negative = inhibition, usual class: inhibitors | recombinant tau K18 P301L, heparin-induced fibrillization, ThT fluorescence | P10636 | actives 2.1% (n = 270,000); further: nearly all actives have a fitted effect of over 55% in size
#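 Heparin-induced fibrillization of the P301L-mutant K18 repeat-domain fragment of human tau was followed by ThT binding in quantitative high-throughput format.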
# Tau fluor counter: counter-screen for tau fibril formation inhibitors. actives 0.93% (n = 280,000). tau K18 P301L Alexa594 fluorescence, heparin fibrillization. Potency, µM (series often up to 57.7 µM), without a hit: top-dose activity change, negative = decrease; further: nearly all actives have a fitted effect of over 55% in size
#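 Human tau K18 P301L (15 uM unlabeled, 0.24 uM Alexa 594-labeled) in 100 mM sodium acetate pH 7 with 20 uM heparin, 6 hr at 37 C. ThT 30 uM added, 1 hr ambient; Alexa 594 FP and total fluorescence read at 555/632 nm.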
# TR SRC2 fluor cs: alters Texas Red total fluorescence, flagging assay interference. TRb/SRC2 Texas Red total fluorescence interference. Potency, µM (titrated, usually from 106 µM), for inactives: at the top dose fluorescence change, negative = quenching. actives 0.29% (n = 280,000). AID 1479; active means well fitted curve in either direction with a large enough effect; inconclusive means small, poorly fitted or top-dose-only effect
#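 Human TRβ ligand-binding domain (0.6 uM) and Texas Red SRC2 peptide (20 nM) in Tris buffer with 1 uM T3 and 5% DMSO were incubated with pinned compound for 5 hr at ambient temperature. Total fluorescence was computed as S + 2P (555/632 nm).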
# Starred values were filed as active, the others as inactive; ? = inconclusive; / = not tested or not shown; [ ] = dose if it differs, or a comment. Shown are actives, neighbours in structure and some others; about 3.1% of the full set was active somewhere. Unless noted, the call rests on the fitted dose curve; in most records, active means well fitted curve in the direction sought with a large enough effect; inconclusive means small, poorly fitted or top-dose-only effect, or another doubt; inactive means no such curve, though single readings can be large; an effect the other way counts as inactive or inconclusive. Unless noted, on the % scale 0 is the no-effect control and ±100 the full control effect; potency means the concentration at half of the fitted maximal effect.
SMILES,Tau FP inhib,TRb-SRC2 inh,Tau ThT inhib,Tau fluor counter,TR SRC2 fluor cs
Cc1[nH]n(-c2ccccc2)c(=O)c1/C=C1/C=c2ccccc2=N1,13.6%,-1.6%,2.24µM*,-21.2%,0.2%
CCN(CC)C(=O)c1cccnc1,/,-1.1%,/,/,0.3%
Nc1nc(N)c2nc(-c3ccccc3)c(N)nc2n1,4.4%,-10.4%,3.3%,-0.8%,-3.8%
COc1ccc(C(=O)c2sc3nc4c(c(C(F)(F)F)c3c2N)CN(C(C)=O)CC4)cc1OC,3.9%,6.7%,14.1µM*,-10.1%,-2.3%
O=C(O)COc1ccccc1/C=N/Nc1ccc(S(=O)(=O)Nc2ccc(Cl)cc2)cc1[N+](=O)[O-],?,-7.8%,14.1µM*,?,-10.9%
Cc1nc2ncccn2c1-c1csc(Nc2ccccc2)n1,3.5%,-5.5%,?,?,-1.0%
O=C(Nc1ccc(N2CCOCC2)cc1)c1cc2c(s1)CCCCC2,8.2%,-5.6%,10µM*,?,-2.1%
CCCCNc1nc2c(c(=O)n(Cc3ccc(Cl)cc3)c(=O)n2C)n1C,18.3%,2.0%,?,?,2.9%
N#CCCn1nc(-c2ccc(Br)cc2)cc1Nc1ccccc1NC(=O)C(F)(F)F,15.3%,-8.3%,?,20µM*[quencher],-0.7%
CCCCCC(=O)N=Nc1c(O)[nH]c2ccc([N+](=O)[O-])cc12,3.4%,-8.2%,-11.4%,-16.6%,-0.6%
c1ccc(OCCOc2ccccc2)cc1,/,7.1%[201 µM],/,/,-3.6%[201 µM]
O=C(C[n+]1ccc(CCSc2ccc(F)cc2)cc1)c1ccccc1,?,-3.1%,28.2µM*,-13.9%,0.2%
C[C@@]12C=Cc3occc3C1CC[C@@]13C[C@@H](CCC12)[C@@](O)(CO)C3 (stereo partly specified),10µM*,18.2%,11.2µM*,?,?
COc1ccc(S(=O)(=O)Nc2nc3ccccc3nc2Nc2ccc3c(c2)OCO3)cc1,2.6%,-6.2%,?,?,4.0%
CC1=NN(c2ccc(Cl)cc2)C(=O)/C1=C\c1cccn1-c1ccc(S(N)(=O)=O)cc1,10.8%,4.6%,7.08µM*,11.2µM*[quencher],-9.1%
CC1=NN(c2ccccc2)C(=O)/C1=C\c1cn(C)c2ccccc12,?,5.3%,7.08µM*,?,0.0%
COc1cccc2sc(Nc3nnc(-c4ccc(F)cc4)o3)nc12,2.4%,-3.5%,?,-21.5%,-8.4%
O=S(=O)(O)c1ccc(N=Nc2c(O)ccc3cc(S(=O)(=O)O)ccc23)cc1,/,16.8%[201 µM],/,/,?
COc1ccc(/C=C2/SC(=O)N(CCC(=O)Nc3ccc(C)cc3)C2=O)cc1OC,-8.6%,-9.9%,?,-2.2%,1.3%
CCNC(=S)N=Nc1c(O)[nH]c2ccc([N+](=O)[O-])cc12,5.9%,7.3%,?,-13.2%,-5.0%
CCCCN(C)C(=O)c1ccc2c(c1)N(Cc1ccc(F)cc1)C(=O)c1ccccc1S2(=O)=O,-2.6%,-12.4%,?,?,0.0011µM*[quencher]
Cc1ccccc1OCC(=O)Nc1ccc(S(=O)(=O)Nc2ncccn2)cc1,-6.2%,-8.2%,-7.2%,-0.4%,10000µM*[quencher]
O=C(COc1ccc(F)cc1)Nc1nnc(SCc2cc(=O)n3ccccc3n2)s1,-2.9%,8.4%,-7.5%,-0.4%,-1.8%
O=C(Nc1ccc(Br)cc1)c1ccc(F)c(S(=O)(=O)NC2CCCCCC2)c1,?,3.0%,9.3%,?,-1.9%
CCOc1ccc(C(=O)/C=C/Nc2ccc(S(=O)(=O)Nc3onc(C)c3C)cc2)cc1,5.8%,5.1%,3.6%,6.4%,-2.2%
SMILES,Tau FP inhib,TRb-SRC2 inh,Tau ThT inhib,Tau fluor counter,TR SRC2 fluor cs
CC1=C(C(=O)OCCOc2ccccc2)C(c2ccsc2)NC(=O)N1C (stereo unspecified),3.9%,-4.3%,-10.8%,-12.2%,3.9%
Oc1ccc(N=Nc2c(O)ccc3ccccc23)cc1,?,10.4%,2.51µM*,11.2µM*[quencher],-1.3%
COc1cc(CO)ccc1OCc1nnnn1-c1ccc(C)cc1,7.6%,10.8%,5.5%,-5.8%,-1.7%
COc1ccc(-c2cn[nH]c2-c2ccc(OCc3ccc([N+](=O)[O-])cc3)cc2O)cc1OC,?,8.7%,?,7.08µM*[quencher],-1.5%
Cc1nn(-c2ccccc2)c(C)c1/C=N/N1CCN(Cc2ccccc2)CC1,-0.8%,-2.2%,-14.8%,-19.8%,-2.2%
CC(C)Oc1ccc(CNC(=O)c2cnc3sc(N4CCCCCC4)nn3c2=O)cc1,-4.4%,-2.5%,-5.3%,-2.2%,-0.9%
O=C(Nc1ccc(F)cc1)C(=O)c1c(O)[nH]c2ccc([N+](=O)[O-])cc12,2.0%,-5.5%,15.8µM*,-27.3%,-4.7%
CC1CCc2noc(NC(=O)c3ccccc3[N+](=O)[O-])c2C1 (stereo unspecified),-0.8%,-9.6%,?,?,22387µM*[quencher]
Cc1ccc(CNc2ccc(O)cc2)cc1,8.91µM*,28.2µM*,3.55µM*,?,23.0%
C[n+]1c(/C=C/c2ccc3c(c2)OCO3)ccc2ccccc21,-1.6%,2.6%,?,-9.8%,-0.8%
O=C1/C(=C\c2ccc(O)cc2)SC(=S)N1/N=C/c1ccc(O)cc1,0.5%,5.5%,5.01µM*,?,-3.2%
CCc1ccc2oc(-c3cc(N=Cc4cccc(OC)c4O)ccc3O)nc2c1,6.8%,10.0%,14.1µM*,?,-0.9%
CCN1/C(=C\C=C(C(C)=O)C(C)=O)Sc2ccccc21,10.4%,-5.0%,?,-6.7%,-1.9%
CCN1CCC2(CC1)Oc1c(OC)cccc1C1CC(c3cccnc3)=NN12 (stereo unspecified),5.3%,11.2%,0.5%,-6.9%,-1.8%
COCCCNC(=O)c1nn(C)c2c1CS(=O)(=O)c1ccccc1-2,4.7%,-17.0%,-9.9%,-8.4%,100µM*[quencher]
Cn1nc(C(F)(F)F)c2cc(C(=O)Nc3ccc(C(F)(F)F)cc3)sc21,28.2µM*,6.5%,/,?,0.4%
COC(=O)c1sc(NC(=O)c2cc(-c3ccccc3)nc3ccccc23)c(C#N)c1C,?,6.7%,28.2µM*,?,0.8%
Brc1ccc(-c2ccc(/C=N/Nc3nncc(-c4ccccc4)n3)o2)cc1,10.8%,1.3%,2µM*,-16.1%,2.9%
O=C(O)c1cc(N=Nc2c(O)ccc3ccccc23)cc(C(=O)O)c1,-4.1%,11.9%,15.8µM*,-11.2%,?
Cc1cc(N2CCN(C)CC2)nc2ccc(NC(=O)Nc3ccccc3Br)cc12,?,1.4%,12.6µM*,12.6µM*[quencher],-3.1%

# High-throughput results (PubChem)
